Results from the supplement of paper PMC8728848.
Many of the other results were omitted from the sample, so the strongest signals are more common in it than they were.

Legend:
Test in all cases: glycan array binding signal (z-score within array); higher = stronger binding
Settings in all cases: glycan notation: IUPAC condensed, linker removed
[1] = target: Fuc(a1-2)Gal(b1-3)GalNAc
In short: (§1)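 Negative Z-scores can be read as non-binding. The Z-score is calculated within each array and then averaged across arrays of one protein sequence at different concentrations or buffers and across linkers. Arrays, 3228 in all, were curated from the Consortium for Functional Glycomics database and kept only where the protein sequence was available.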

[2] = target: Fuc(a1-2)Gal(b1-3)GlcNAc(b1-2)Man(a1-3)[Fuc(a1-2)Gal(b1-3)GlcNAc(b1-2)Man(a1-6)]Man(b1-4)GlcNAc(b1-4)GlcNAc
In short: as §1

[3] = target: Fuc(a1-2)Gal(b1-4)GlcNAc(b1-2)[Fuc(a1-2)Gal(b1-4)GlcNAc(b1-4)]Man(a1-3)[Fuc(a1-2)Gal(b1-4)GlcNAc(b1-2)Man(a1-6)]Man(b1-4)GlcNAc(b1-4)GlcNAc
In short: as §1

[4] = target: Fuc(a1-2)[Gal(a1-3)]Gal(b1-4)Glc
In short: as §1

[5] = target: Fuc(a1-2)[Gal(a1-3)]Gal(b1-4)GlcNAc(b1-2)Man(a1-3)[Fuc(a1-2)[Gal(a1-3)]Gal(b1-4)GlcNAc(b1-2)Man(a1-6)]Man(b1-4)GlcNAc(b1-4)GlcNAc
In short: as §1

[6] = target: Fuc(a1-2)[Gal(a1-3)]Gal(b1-4)[Fuc(a1-3)]GlcNAc
In short: as §1

[7] = target: Fuc(a1-2)[GalNAc(a1-3)]Gal(b1-3)GlcNAc(b1-2)Man(a1-3)[Fuc(a1-2)[GalNAc(a1-3)]Gal(b1-3)GlcNAc(b1-2)Man(a1-6)]Man(b1-4)GlcNAc(b1-4)[Fuc(a1-6)]GlcNAc
In short: as §1

[8] = target: Fuc(a1-2)[GalNAc(a1-3)]Gal(b1-4)GlcNAc(b1-2)Man(a1-3)[Fuc(a1-2)[GalNAc(a1-3)]Gal(b1-4)GlcNAc(b1-2)Man(a1-6)]Man(b1-4)GlcNAc(b1-4)GlcNAc
In short: as §1

[9] = target: Fuc(a1-2)[GalNAc(a1-3)]Gal(b1-4)GlcNAc(b1-3)Gal(b1-4)GlcNAc
In short: as §1

[10] = target: Fuc(a1-2)[GalNAc(a1-3)]Gal(b1-4)GlcNAc(b1-3)Gal(b1-4)GlcNAc(b1-3)Gal(b1-4)GlcNAc
In short: as §1

[11] = target: Fuc(a1-3)[Gal(b1-4)]GlcNAc(b1-2)Man(a1-6)[Gal(b1-4)GlcNAc(b1-2)Man(a1-3)]Man(b1-4)GlcNAc(b1-4)GlcNAc
In short: as §1

[12] = target: Gal(a1-3)Gal
In short: as §1

[13] = target: Gal(a1-3)Gal(b1-4)[Fuc(a1-3)]GlcNAc(b1-2)Man(a1-3)[Gal(a1-3)Gal(b1-4)[Fuc(a1-3)]GlcNAc(b1-2)Man(a1-6)]Man(b1-4)GlcNAc(b1-4)GlcNAc
In short: as §1

[14] = target: Gal(b1-2)Gal
In short: as §1

[15] = target: Gal(b1-3)GalNAc(a1-3)[Fuc(a1-2)]Gal(b1-4)GlcNAc
In short: as §1

[16] = target: Gal(b1-3)GlcNAc
In short: as §1

[17] = target: Gal(b1-3)GlcNAc(b1-2)Man(a1-3)[Gal(b1-3)GlcNAc(b1-2)Man(a1-6)]Man(b1-4)GlcNAc(b1-4)[Fuc(a1-6)]GlcNAc
In short: as §1

[18] = target: Gal(b1-3)GlcNAc(b1-3)Gal(b1-4)Glc
In short: as §1

[19] = target: Gal(b1-3)GlcNAc(b1-3)GalNAc
In short: as §1

[20] = target: Gal(b1-4)Gal
In short: as §1

[21] = target: Gal(b1-4)GlcNAc(b1-2)Man(a1-3)[Man(a1-6)]Man(b1-4)GlcNAc(b1-4)GlcNAc
In short: as §1

[22] = target: Gal(b1-4)GlcNAc(b1-2)[Gal(b1-4)GlcNAc(b1-6)]Man(a1-6)[GlcNAc(b1-4)][Gal(b1-4)GlcNAc(b1-2)Man(a1-3)]Man(b1-4)GlcNAc(b1-4)GlcNAc
In short: as §1

[23] = target: Gal(b1-4)GlcNAc(b1-3)Gal(b1-3)GlcNAc
In short: as §1

[24] = target: Gal(b1-4)GlcNAc(b1-3)Gal(b1-4)Glc
In short: as §1

[25] = target: Gal3S6S(b1-4)GlcNAc6S
In short: as §1

[26] = target: Gal6S(b1-4)Glc6S
In short: as §1

[27] = target: Gal6S(b1-4)GlcNAc
In short: as §1

[28] = target: GalNAc6S(b1-4)GlcNAc
In short: as §1

[29] = target: Glc(a1-6)Glc(a1-6)Glc(a1-6)Glc
In short: as §1

[30] = target: Glc(b1-4)Glc
In short: as §1

[31] = target: Glc(b1-6)Glc
In short: as §1

[32] = target: GlcA(b1-3)Gal
In short: as §1

[33] = target: GlcNAc(b1-3)[GlcNAc(b1-4)][GlcNAc(b1-6)]GlcNAc
In short: as §1

[34] = target: GlcNAc6S(b1-3)Gal(b1-4)GlcNAc
In short: as §1

[35] = target: Man(a1-3)[Man(a1-6)]Man(a1-6)[Man(a1-2)Man(a1-3)]Man(b1-4)GlcNAc(b1-4)GlcNAc
In short: as §1

[36] = target: Man(a1-3)[Man(a1-6)]Man(a1-6)[Man(a1-3)]Man
In short: as §1

[37] = target: Man(a1-3)[Man(a1-6)]Man(a1-6)[Man(a1-3)]Man(b1-4)GlcNAc(b1-4)GlcNAc
In short: as §1

[38] = target: Neu5Ac(a2-3)Gal(b1-3)GlcNAc6S
In short: as §1

[39] = target: Neu5Ac(a2-3)Gal(b1-4)GlcNAc(b1-2)Man(a1-3)[GlcNAc(b1-2)Man(b1-4)GlcNAc(b1-2)Man(a1-6)]Man(b1-4)GlcNAc(b1-4)GlcNAc
In short: as §1

[40] = target: Neu5Ac(a2-3)Gal(b1-4)GlcNAc(b1-2)Man(a1-3)[Neu5Ac(a2-6)Gal(b1-4)GlcNAc(b1-2)Man(a1-6)]Man(b1-4)GlcNAc(b1-4)GlcNAc
In short: as §1

[41] = target: Neu5Ac(a2-3)Gal(b1-4)GlcNAc(b1-3)Gal(b1-4)GlcNAc
In short: as §1

[42] = target: Neu5Ac(a2-3)Gal(b1-4)[Fuc(a1-3)]GlcNAc(b1-3)Gal
In short: as §1

[43] = target: Neu5Ac(a2-3)Gal(b1-4)[Fuc(a1-3)]GlcNAc6S
In short: as §1

[44] = target: Neu5Ac(a2-3)GalNAc
In short: as §1

[45] = target: Neu5Ac(a2-6)Gal(b1-4)GlcNAc(b1-2)Man(a1-3)[Gal(b1-4)GlcNAc(b1-2)Man(a1-6)]Man(b1-4)GlcNAc(b1-4)GlcNAc
In short: as §1

[46] = target: Neu5Ac(a2-8)Neu5Ac(a2-8)Neu5Ac(a2-3)[GalNAc(b1-4)]Gal(b1-4)Glc
In short: as §1

[47] = target: Neu5Gc(a2-3)Gal(b1-3)[Fuc(a1-4)]GlcNAc
In short: as §1

[48] = target: Neu5Gc(b2-6)Gal(b1-4)GlcNAc
In short: as §1

B1: Gal 8 (Homo sapiens), O00214_1 (protein)
chain: MMLSLNNLQNIIYNPVIPFVGTIPDQLDPGTLIVIRGHVPSDADRFQVDLQNGSSMKPRADVAFHFNPRFKRAGCIVCNTLINEKWGREEITYDTPFKREKSFEIVIMVLKDKFQVAVNGKHTLLYGHRIGPEKIDTLGIYGKVNIHSIGFSFSSDLQSTQASSLELTEISRENVPKSGTPQLRLPFAARLNTPMGPGRTVVVKGEVNANAKSFNVDLLAGKSKDIALHLNPRLNIKAFVRNSFLQESWGEEERNITSFPFSPGMYFEMIIYCDVREFKVAVNGVHSLEYKHRFKELSSIDTLEINGDIHLLEVRSW
[1]
  glycan array binding signal (z-score): -0.23
[2]
  glycan array binding signal (z-score): 0.466
[3]
  glycan array binding signal (z-score): -1.24
[4]
  glycan array binding signal (z-score): 3.1
[5]
  glycan array binding signal (z-score): 2.33
[6]
  glycan array binding signal (z-score): -0.143
[7]
  glycan array binding signal (z-score): 1.73
[8]
  glycan array binding signal (z-score): 2.14
[9]
  glycan array binding signal (z-score): 2.58
[10]
  glycan array binding signal (z-score): 2.31
[11]
  glycan array binding signal (z-score): -0.273
[12]
  glycan array binding signal (z-score): -0.252
[13]
  glycan array binding signal (z-score): -0.137
[14]
  glycan array binding signal (z-score): -0.201
[15]
  glycan array binding signal (z-score): 2.17
[16]
  glycan array binding signal (z-score): -0.167
[17]
  glycan array binding signal (z-score): -0.63
[18]
  glycan array binding signal (z-score): 0.084
[19]
  glycan array binding signal (z-score): -0.235
[20]
  glycan array binding signal (z-score): -0.099
[21]
  glycan array binding signal (z-score): 0.003
[22]
  glycan array binding signal (z-score): -0.251
[23]
  glycan array binding signal (z-score): 1.38
[24]
  glycan array binding signal (z-score): 2.32
[25]
  glycan array binding signal (z-score): -0.201
[26]
  glycan array binding signal (z-score): -0.094
[27]
  glycan array binding signal (z-score): -0.172
[28]
  glycan array binding signal (z-score): -0.215
[29]
  glycan array binding signal (z-score): -0.23
[30]
  glycan array binding signal (z-score): 0.078
[31]
  glycan array binding signal (z-score): -0.234
[32]
  glycan array binding signal (z-score): -0.219
[33]
  glycan array binding signal (z-score): -0.227
[34]
  glycan array binding signal (z-score): -0.585
[35]
  glycan array binding signal (z-score): 2.31
[36]
  glycan array binding signal (z-score): -0.195
[37]
  glycan array binding signal (z-score): -0.16
[38]
  glycan array binding signal (z-score): 2.19
[39]
  glycan array binding signal (z-score): -0.189
[40]
  glycan array binding signal (z-score): -0.225
[41]
  glycan array binding signal (z-score): -0.244
[42]
  glycan array binding signal (z-score): -0.243
[43]
  glycan array binding signal (z-score): -0.235
[44]
  glycan array binding signal (z-score): -0.201
[45]
  glycan array binding signal (z-score): -0.254
[46]
  glycan array binding signal (z-score): 0.35
[47]
  glycan array binding signal (z-score): -0.233
[48]
  glycan array binding signal (z-score): -0.219
